# Measured values taken from PubChem BioAssay.
# Where “and” joins values, the source holds several entries; their conditions need not be identical. Equal values may be shown once. Results filed as inconclusive are left out. Calls of active or inactive are those of the source. Unless noted, no stated cut-off is given here; in the data, active means inhibition above about 80%; inactive means the rest.
# What was measured:
# [1] = compounds altering circadian rhythm period length – cell-based, LOPAC library, luminescence reporter (AID 2774; call rule not given here;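 further: values are relative to mean of DMSO wells on each plate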); settings: circadian reporter cells, at 7 µM, actives lie on both sides
# [2] = system: Neuropilin-2 / VEGF-C interaction (human); assay: small molecules blocking Neuropilin-2/VEGF-C interaction – biochemical, microplate binding format, z-score (AID 743281; call rule not given here); settings: microplate NRP2/VEGF-C binding assay; stronger effect = lower value
# [3] = system: Aerobactin synthetase IucA (Klebsiella pneumoniae); assay: inhibition of K. pneumoniae IucA enzyme – biochemical, Tocris library, absorbance (AID 1345561; call rule not given here;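 further: 100% = enzyme without compound and 0% = no enzyme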); settings: purified IucA enzyme assay, absorbance (OD) read-out; stronger effect = lower value;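 tested at 8 µM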
# [4] = chitosan synthesis blockers in C. neoformans – flow cytometry, Cibacron Brilliant Red staining (AID 1347148; call rule not given here;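 further: compound exposure lasted three days at 37 degrees C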); settings: Cryptococcus neoformans chitosan, stronger effect = lower value; at 99.1 µM unless noted
# [5] = viability loss in pontine glioma line – cell-based, SU-DIPG-XIII, MIPE5.0, CellTiter-Glo, qHTS, dose response (AID 1347064; cut-off not given, nearly all actives have AC50 up to about 23 µM;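 on AC50: cells exposed to compound for 48 hours before the viability read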); settings: CellTiter-Glo ATP luminescence
# [6] = P. berghei load reduction in hepatocytes – cell-based, HepG2, luciferase luminescence, HepG2 viability, primary screen (AID 624349; in the data active means parasite load remaining mostly below about 12%, no sharp cut-off; inactive means mostly above about 10%;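 further: 100% = mean of DMSO negative control wells on the same plate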); settings: P. berghei liver stage in HepG2, luciferase luminescence, concentration not given here; parasite load remaining: stronger effect = lower value; viability: measured here: HepG2 viability without parasites
# [7] = compounds altering HSF1 focus formation in cells – imaging, Selleck Cancer Library (AID 1347162; in the data active means plate-normalised HSF1 focus index below about 0.46); settings: human cells, HSF1 nuclear foci imaging, at 10 µM; SSMD: measured here: HSF1 foci SSMD mean; cell count: measured here: cell number; plate-normalised HSF1 focus index: stronger effect = lower value
# [8] = growth inhibition, single agents and combos, CRL2098, cell-based, BGB or cisplatin IC20 combos, synergistic combos for chromothripsis tumors (AID 1671454); settings: CRL2098 osteosarcoma cells, drug combinations, stronger effect = higher value;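 further: cells exposed for 96 h before readout; 0% = vehicle DMSO and 100% = killing by high DMSO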
# [9] = growth inhibition, single agents and combos, HD-MB03, cell-based, BGB or cisplatin IC20 combos, synergistic combos for chromothripsis tumors (AID 1671455; in the data active means inhibition above about 83%;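 further: 0% = vehicle DMSO and 100% = high DMSO as cytotoxic control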); settings: HD-MB03 medulloblastoma cells, stronger effect = higher value
# [10] = growth inhibition, single agents and combos, UWB1.289, cell-based, BGB or cisplatin combos, synergistic combos for chromothripsis tumors (AID 1671456); settings: UWB1.289 ovarian carcinoma cells, stronger effect = higher value;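 further: cells exposed to compound for four days; 0% = vehicle DMSO and 100% = killing by high DMSO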
# [11] = growth inhibition, single agents and combos, LFS_MB_2R, cell-based, cisplatin combos, synergistic combos for chromothripsis tumors (AID 1671457); settings: LFS_MB_2R medulloblastoma cells, stronger effect = higher value;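 further: cells exposed to compound for four days before readout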
# [12] = UWB1.289_BRCA1 ovarian cancer growth, cell-based, BGB or cisplatin combinations (AID 1671459); settings: UWB1.289 BRCA1 ovarian carcinoma, drug combinations, stronger effect = higher value
# [13] = drug combination toxicity in non-malignant astrocytes – cell-based, BGB or cisplatin IC20 combos, cytotoxicity control for chromothriptic childhood tumor combination screen (AID 1671460); settings: Human astrocytes, viability inhibition, drug combinations, at 0.5 µM, stronger effect = higher value;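 further: cells exposed to compounds for 96 hours before viability readout; 0% = vehicle and 100% = killing control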
# [14] = biological target: ATP-dependent translocase ABCB1 (Homo sapiens) (UniProt P08183); assay: P-glycoprotein substrate transport blockade – cell-based (AID 377; in the data active means fluorescence slope change above about 50%); settings: MDR1-expressing cells, fluorescent substrate accumulation slope; stronger effect = higher value; concentration not given here
# [15] = measured here: combination with BGB at IC20, at 0.5 µM
# [16] = measured here: combination with cisplatin at IC20, at 0.5 µM
# [17] = measured here: combo with BGB at IC20, at 0.5 µM
# [18] = measured here: combo with cisplatin at IC20, at 0.5 µM
# [19] = measured here: inhibition with BGB combination, at 0.05 µM
# [20] = measured here: inhibition with cisplatin combination, at 0.05 µM
# [21] = measured here: combination with cisplatin, at 0.5 µM
# [22] = measured here: combination with cisplatin, at 5 µM
# [23] = BGB combination, concentration series, at 5 µM
# [24] = cisplatin combination, concentration series, at 5 µM
# [25] = measured here: combo with BGB IC20
# [26] = measured here: combo with cisplatin IC20
# Chain of ATP-dependent translocase ABCB1 (Homo sapiens) (P08183 whole entry, looked up): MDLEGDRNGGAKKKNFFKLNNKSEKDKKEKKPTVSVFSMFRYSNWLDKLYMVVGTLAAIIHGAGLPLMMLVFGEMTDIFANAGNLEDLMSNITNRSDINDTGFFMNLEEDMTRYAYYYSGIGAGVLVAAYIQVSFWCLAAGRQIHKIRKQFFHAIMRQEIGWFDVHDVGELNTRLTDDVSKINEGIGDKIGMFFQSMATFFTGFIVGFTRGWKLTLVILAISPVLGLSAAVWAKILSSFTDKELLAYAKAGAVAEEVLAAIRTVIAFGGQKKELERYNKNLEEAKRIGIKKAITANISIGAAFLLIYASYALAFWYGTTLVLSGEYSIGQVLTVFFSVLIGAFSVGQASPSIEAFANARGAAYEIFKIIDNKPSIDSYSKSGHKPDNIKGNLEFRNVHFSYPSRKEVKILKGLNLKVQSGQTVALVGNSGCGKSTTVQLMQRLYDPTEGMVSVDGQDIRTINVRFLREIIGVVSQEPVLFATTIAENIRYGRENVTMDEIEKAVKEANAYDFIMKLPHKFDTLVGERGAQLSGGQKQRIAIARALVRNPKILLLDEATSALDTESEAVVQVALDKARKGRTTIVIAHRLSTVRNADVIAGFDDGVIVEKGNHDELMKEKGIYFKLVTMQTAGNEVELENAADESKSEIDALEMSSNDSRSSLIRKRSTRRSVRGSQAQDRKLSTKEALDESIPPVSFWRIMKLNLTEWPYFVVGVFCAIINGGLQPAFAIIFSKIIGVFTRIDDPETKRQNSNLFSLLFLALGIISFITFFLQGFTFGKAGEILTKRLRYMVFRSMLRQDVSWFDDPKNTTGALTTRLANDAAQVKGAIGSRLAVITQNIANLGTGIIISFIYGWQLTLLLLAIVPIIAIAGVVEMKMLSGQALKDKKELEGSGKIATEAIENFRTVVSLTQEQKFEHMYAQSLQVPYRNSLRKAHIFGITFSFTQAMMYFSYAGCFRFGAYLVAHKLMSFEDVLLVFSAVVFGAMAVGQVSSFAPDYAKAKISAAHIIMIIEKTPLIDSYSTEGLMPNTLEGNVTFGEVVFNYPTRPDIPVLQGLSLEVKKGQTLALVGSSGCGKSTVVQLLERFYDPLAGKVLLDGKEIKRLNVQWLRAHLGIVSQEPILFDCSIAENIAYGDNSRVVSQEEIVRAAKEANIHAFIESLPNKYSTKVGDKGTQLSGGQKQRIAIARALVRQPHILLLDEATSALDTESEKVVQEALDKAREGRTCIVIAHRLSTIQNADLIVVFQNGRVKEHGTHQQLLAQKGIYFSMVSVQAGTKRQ
structure (smiles),measurement,setting,value
COCCOC(=O)C1=C(C)NC(C)=C(C(=O)OC(C)C)C1c1cccc([N+](=O)[O-])c1 (configuration not stated),period change,[1],0.19 h (inactive)
same,z-score,[2],-0.18 (inactive)
same,remaining activity,[3],102% (inactive)
same,fold fluorescence,[4],6.04 [at 119.5 µM] (inactive)
NS(=O)(=O)c1cc2c(cc1Cl)NCNS2(=O)=O,period change,[1],0.06 h (inactive)
same,outcome,[5],inactive
O=C(O)CCCc1ccccc1,parasite load remaining,[6],61.6% (inactive) and 72.5% (inactive)
same,viability,[6],96.6% and 102%
same,remaining activity,[3],106% (inactive)
same,SSMD,[7],2.46
same,cell count,[7],7000
same,plate-normalised HSF1 focus index,[7],1.14 (inactive)
same,inhibition,[8]; at 0.5 µM,-56.1% (inactive)
same,inhibition,[8]; [15],-54.3%
same,inhibition,[8]; [16],-68.3%
same,inhibition,[9]; at 0.5 µM,-7.96% (inactive)
same,inhibition,[9]; [17],-7.07%
same,inhibition,[9]; [18],-7.42%
same,inhibition,[10]; at 0.5 µM,-4.79% (inactive)
same,inhibition,[10]; [19],-17.3%
same,inhibition,[10]; [20],-13.9%
same,inhibition,[11]; at 0.5 µM,-17.8% (inactive)
same,inhibition,[11]; [21],-17.8%
same,inhibition,[11]; [22],-56.2%
same,inhibition,[12]; [23],3.17%
same,inhibition,[12]; at 0.5 µM,-1.28% (inactive)
same,inhibition,[12]; [24],25.2%
same,inhibition,[13],2.17% (inactive)
same,inhibition,[13]; [25],-14.8%
same,inhibition,[13]; [26],-0.734%
N[C@@H](Cc1cc(I)c(Oc2cc(I)c(O)c(I)c2)c(I)c1)C(=O)O,fluorescence slope change,[14],62.7% (active)
same,outcome,[5],inactive
CCCCNc1cc(C(=O)O)cc(S(N)(=O)=O)c1Oc1ccccc1,fluorescence slope change,[14],105% (active)
same,period change,[1],0.11 h (inactive)
same,outcome,[5],inactive
same,fold fluorescence,[4],4.08 [at 137.2 µM] (inactive)
CC1=C(/C=C/C(C)=C/C=C/C(C)=C/C(=O)O)C(C)(C)CCC1,fluorescence slope change,[14],101% (active)
same,period change,[1],0.355 h (inactive)
same,remaining activity,[3],104% (inactive)
same,fold fluorescence,[4],4.11 [at 10 µM] (inactive)
O=c1[nH]cnc2[nH]ncc12,period change,[1],0.19 h (inactive)
same,parasite load remaining,[6],54% (inactive) and 101% (inactive) and 124% (inactive)
same,viability,[6],90.8% and 70.7% and 94.2%
same,outcome,[5],inactive
Oc1c(Cl)cc(Cl)c2cccnc12,parasite load remaining,[6],-2.47% (inactive) and 0.685% (inactive)
same,viability,[6],56.8% and 69.6%
same,AC50,[5],11.8 µM (active)
CCCc1nc2c(C)cc(-c3nc4ccccc4n3C)cc2n1Cc1ccc(-c2ccccc2C(=O)O)cc1,z-score,[2],-0.492 (inactive)
same,outcome,[5],inactive
CC12CC3CC(C)(C1)CC(N)(C3)C2,period change,[1],0.205 h (inactive)
same,outcome,[2],inactive
same,remaining activity,[3],87.5% (inactive)
S=c1nc[nH]c2nc[nH]c12,parasite load remaining,[6],27.1% (inactive) and 38.1% (inactive) and 20.6% (inactive)
same,viability,[6],73.4% and 55.1% and 57.4%
same,inhibition,[8]; at 0.5 µM,-2.69% (inactive) and -57.6% (inactive) and -53.9% (inactive)
same,inhibition,[8]; [15],-5.16% and -41% and -65.5%
same,inhibition,[8]; [16],-32% and -63.9% and -65.9%
same,inhibition,[9]; at 0.5 µM,-4.55% (inactive) and -3.29% (inactive) and -17.6% (inactive)
same,inhibition,[9]; [17],-4.3% and -15.6% and -16.3%
same,inhibition,[9]; [18],-5.54% and 2.44% and -26.8%
same,inhibition,[10]; at 0.5 µM,57.7% (inactive) and 56.2% (inactive) and 56.1% (inactive)
same,inhibition,[10]; [19],-14.8% and -13.6% and -15.6%
same,inhibition,[10]; [20],-7.08% and -3.38% and -9.93%
same,inhibition,[11]; at 0.5 µM,-7.19% (inactive) and -1.38% (inactive) and -2.98% (inactive)
same,inhibition,[11]; [21],-15.5% and -27.1% and 4.18%
same,inhibition,[11]; [22],-9.32% and -12.4% and -4.44%
same,inhibition,[12]; [23],95.7% and 91.5% and 93.1%
same,inhibition,[12]; at 0.5 µM,63.6% (inactive) and 53.4% (inactive) and 47.8% (inactive)
same,inhibition,[12]; [24],100% and 93.5% and 94.9%
same,inhibition,[13],13.8% (inactive) and -4.07% (inactive) and -10.8% (inactive)
same,inhibition,[13]; [25],14.2% and -8.32% and -0.26%
same,inhibition,[13]; [26],3.43% and 3.12% and -27.4%
O=C(O)c1cc(=O)c2c(OCC(O)COc3cccc4oc(C(=O)O)cc(=O)c34)cccc2o1,outcome,[5],inactive
O=C1c2c(O)ccc(O)c2C(=O)c2c(NCCNCCO)ccc(NCCNCCO)c21,period change,[1],-1.74 h (active)
same,AC50,[5],10.5 µM (active)
same,SSMD,[7],-1.6
same,cell count,[7],7320
same,plate-normalised HSF1 focus index,[7],0.898 (inactive)
same,inhibition,[8]; at 0.5 µM,7.34% (inactive)
same,inhibition,[8]; [15],20.4%
same,inhibition,[8]; [16],-13.9%
same,inhibition,[9]; at 0.5 µM,88% (active)
same,inhibition,[9]; [17],86.5%
same,inhibition,[9]; [18],84.8%
same,inhibition,[10]; at 0.5 µM,64.9% (inactive)
same,inhibition,[10]; [19],-29.8%
same,inhibition,[10]; [20],-25.8%
same,inhibition,[11]; at 0.5 µM,-5.4% (inactive)
same,inhibition,[11]; [21],20.8%
same,inhibition,[11]; [22],92.5%
same,inhibition,[12]; [23],105%
same,inhibition,[12]; at 0.5 µM,63.4% (inactive)
same,inhibition,[12]; [24],104%
same,inhibition,[13],68.8% (inactive)
same,inhibition,[13]; [25],69.1%
same,inhibition,[13]; [26],56.7%
CCCc1cc(=O)[nH]c(=S)[nH]1,fluorescence slope change,[14],-6.8% (inactive)
same,outcome,[5],inactive
CC(C)C(=O)Nc1ccc([N+](=O)[O-])c(C(F)(F)F)c1,fluorescence slope change,[14],60.9% (active)
same,period change,[1],-0.165 h (inactive)
same,outcome,[5],inactive
same,SSMD,[7],1.17
same,cell count,[7],6660
same,plate-normalised HSF1 focus index,[7],1.06 (inactive)
COc1c(N2CCNC(C)C2)c(F)cc2c(=O)c(C(=O)O)cn(C3CC3)c12 (configuration not stated),inhibition,[8]; at 0.5 µM,-43.6% (inactive) and -34.5% (inactive)
same,inhibition,[8]; [15],-42.5% and -87.3%
same,inhibition,[8]; [16],-71.8% and 0.194%
same,inhibition,[9]; at 0.5 µM,-13.9% (inactive) and 3.18% (inactive)
same,inhibition,[9]; [17],-14.1% and 5.19%
same,inhibition,[9]; [18],-19.6% and 0.97%
same,inhibition,[10]; at 0.5 µM,-2.27% (inactive) and 6.63% (inactive)
same,inhibition,[10]; [19],-7.46% and -0.326%
same,inhibition,[10]; [20],-30.7% and -0.886%
same,inhibition,[11]; at 0.5 µM,-11.1% (inactive) and 6.57% (inactive)
same,inhibition,[11]; [21],-12.5% and 9.12%
same,inhibition,[11]; [22],-5.47% and -26.4%
same,inhibition,[12]; [23],-10.3% and 3.45%
same,inhibition,[12]; at 0.5 µM,-4.22% (inactive) and 5.59% (inactive)
same,inhibition,[12]; [24],-1.48% and 7.21%
same,inhibition,[13],-3.01% (inactive) and 1.57% (inactive)
same,inhibition,[13]; [25],-5.37% and 4.53%
same,inhibition,[13]; [26],-9.08% and 0.874%
CC(C[N+](C)(C)C)OC(N)=O (configuration not stated),period change,[1],-0.04 h (inactive)
O=C(C1CCCCC1)N1CC(=O)N2CCc3ccccc3C2C1 (configuration not stated),period change,[1],0.13 h (inactive)
same,outcome,[5],inactive
CC(COc1ccccc1)N(CCCl)Cc1ccccc1 (configuration not stated),period change,[1],0.03 h (inactive)
same,outcome,[5],inactive
